Experimental data as given in ChEMBL document CHEMBL1157539, “Thousands of chemical starting points for antimalarial lead identification” (Nature, 2010).

Columns and labels:
Format in all cases: functional
Plasmodium falciparum [1] = experiment: GSK_TCMDC: Inhibition of Plasmodium falciparum 3D7 in whole red blood cells, using parasite LDH activity as an index of growth. Test compounds present at 2uM
Plasmodium falciparum [2] = experiment: GSK_TCMDC: Inhibition of Plasmodium falciparum Dd2 in whole red blood cells, using parasite LDH activity as an index of growth. Test compounds present at 2uM
HepG2 = experiment: GSK_TCMDC: Percent inhibition of human HepG2 cell line. Test compounds present at 10uM.

SMILES	Inhibition (Plasmodium falciparum [1])	Inhibition (Plasmodium falciparum [2])	Inhibition (HepG2)
CC1CN(c2ccc3occ(C(=O)Nc4ccc(-c5ccncc5)c(Cl)c4)c3c2)CC(C)N1C.Cl (stereo unspecified)	100%	96%	14%
CC(C)COc1ccc(Cl)cc1Nc1nc(-c2nc3ccccc3[nH]2)cs1.Cl	96%	29%	2%
CCN(CC)CCOc1cc2c(cc1Br)-c1cc(Br)c(OCCN(CC)CC)cc1C2=NO.Cl	100%	98%	99%
Cc1cc(=NN=Cc2ccc(Cl)cc2)c2cc(C(F)(F)F)ccc2[nH]1	91%	32%	0%
O=C(Nc1cccc(-c2ccc(-c3nc4cc(F)ccc4[nH]3)cc2)c1)c1csnn1	94%	31%	22%
CCN(CC)CCCN(Cc1ccc(-c2ccc(C(F)(F)F)cc2)cc1)C(=O)Cn1c(SCc2cccc(F)c2F)cc(=O)c2ccccc21.O=C(O)C(O)C(O)C(=O)O	87%	82%	45%
Cc1cccc2nc(-c3ccc(-c4ccc(NC(=O)NCc5ccc(F)cc5)cc4)cc3)[nH]c12	100%	99%	70%
COc1ccc(CNCC(C)(C)c2nc(-c3ccc(Cl)c(O)c3)c(-c3ccncc3)[nH]2)cc1.Cl	100%	99%	76%
O=C(NCc1cccc(F)c1)Nc1ccc(-c2cccc(-c3nc4ccccc4[nH]3)c2)cc1	86%	2%	14%
O=C(N[C@H]1CCN(Cc2ccc(OCCCN3CCCCC3)cc2)C1)c1ccc(Cl)c(Cl)c1	100%	36%	27%
COCCN1CCC(N(Cc2ccc(-c3ccc(C(F)(F)F)cc3)cc2)C(=O)Cn2c(CCc3cccc(F)c3F)cc(=O)c3c2CCC3)CC1.O=C(O)C(O)C(O)C(=O)O	85%	48%	31%
CCNc1cc(C(=O)N[C@@H](Cc2ccccc2)[C@H](O)CNC2CC3CCC2C3)cc(N2CCCCS2(=O)=O)c1.Cl (stereo partly specified)	99%	73%	0%
O=C(Nc1cccc(C(F)(F)F)c1)NC1CCN(c2ccnc3cc(Cl)ccc23)CC1.O=C(O)C(F)(F)F	100%	47%	13%
CCCCC(O)c1cc(O)c2c(c1)OC(C)(C)CC2C1=CCN(Cc2ccc3ccccc3c2)CC1 (stereo unspecified)	100%	97%	7%
O=C(CSc1nccn1C1CCCC1)Nc1cc(C(F)(F)F)ccc1Cl	96%	94%	0%
CN1CCN(CCCN(Cc2cccc(-c3ccc(CNC4CCCC4)cc3)c2)C(=O)/C=C/c2ccccc2)CC1.O=C(O)C(F)(F)F	98%	96%	62%
CCNc1cc(C(=O)N[C@@H](Cc2ccccc2)[C@H](O)CNC2(CC)CCCCC2)cc(N2CCCCS2(=O)=O)c1.Cl	98%	98%	3%
COc1ccc(CC(=O)Nc2ccc(Nc3nc(C)cc(N(C)C)n3)cc2)cc1	97%	31%	17%
CC(=O)N1N=C(c2ccc(F)cc2)Sc2c1nc(C1CCCCC1)n2C(C)=O	92%	9%	4%
CC(C)C[C@H](NC(=O)c1cc2ccccc2s1)C(=O)N[C@H]1CCN(Cc2ccc(I)c(OCCN3CCCC3)c2)C1.O=C(O)C(F)(F)F	92%	88%	3%
CCCCCCCC1CC(CC(=O)Nc2ccnc3ccc(OC)cc23)CN1 (stereo unspecified)	90%	58%	22%
Br.Oc1ccc(CCNCCCCCCNCCc2ccc(Cl)c3ccccc23)cc1O	99%	1%	22%
COc1ccc2ncc(F)c(CCN3CCC(CNCc4cccc5c4OCO5)CC3)c2n1.Cl	93%	37%	39%
O=C(O)C(F)(F)F.Oc1ccc(CCNc2nc(NCCCOc3cccc(-c4ccccc4)c3)nc(N3CCNCC3)n2)cc1	89%	14%	40%
COc1cc(Nc2ccnc3cc(-c4ccccn4)ccc23)cc(OC)c1OC.Cl	91%	0%	0%
O=C(Nc1cccc(CN2CCCN(Cc3ccc(O)cc3)CC2)c1)c1cc2ccccc2s1.O=C(O)C(F)(F)F	100%	90%	27%
COc1c(C2CCN(CCCCNC(=O)c3ccc(-c4ccc(NC(=O)C(F)(F)F)cc4)cc3)CC2)ccc2c1CCCC2	86%	33%	95%
